# Source: PubChem BioAssay (several laboratories)
# Most compounds without a hit are left out; they make up all but 1.9% or so of the library.
# Ba/F3 V617F tox: reduce viability of Ba/F3 cells dependent on JAK2V617F; Ba/F3 EpoR-JAK2V617F viability, ATP luminescence; 220,000 compounds, 1.1% hits; inhibition, % at 5.6 µM;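 active means inhibition above the campaign mean plus 3 SD over all tested compounds, cut at about 24% in these data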;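 further: cytokine-independent growth of Ba/F3 cells driven by EpoR plus mutant JAK2; 0% = DMSO-treated cells and 100% = JAK inhibitor I control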
# KLF5 inh: inhibitors of KLF5 expression; DLD-1 KLF5 promoter-luciferase reporter, luminescence; inhibition, % at 5 µM; 290,000 compounds, 0.23% hits; AID 1700;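 active means inhibition above a per-plate limit of that plate's mean compound inhibition plus 3 SD, cut at about 60% in these data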;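 further: 0% = DMSO wells and 100% = LY294002 at 200 µM; higher means less KLF5 promoter-driven luciferase light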
# BaF3 parental: parental Ba/F3 viability inhibition as JAK2V617F counter-screen. CellTiter-Glo ATP luminescence. inhibition, % at 5.6 µM. 220,000 compounds, 1.1% hits. AID 1486;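 active means inhibition above a per-campaign cutoff, the mean inhibition of all tested compounds plus 3 SD, cut at about 27% in these data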;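 further: 0% = DMSO wells and 100% = JAK Inhibitor I control wells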
# IEC-6 tox: counter-screen for KLF5 inhibitors: cytotoxicity in IEC-6 cells; IEC-6 cytotoxicity, luminescence viability; inhibition, % at 5 µM; 290,000 compounds, 0.78% hits; in the data active means inhibition above about 22%;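 further: 0% = plate median of test compound wells and 100% = cytotoxic reference compound wells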
# APP 5UTR inh: APP translation inhibition | SH-SY5Y APP 5'UTR-luciferase reporter, luminescence | inhibition, % at 2 µM | 190,000 compounds, 0.82% hits;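 active means inhibition above a set limit, derived from the sample mean plus 3 SD, cut at about 45% in these data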
# BaF3 tox 2: parental Ba/F3 viability inhibition for JAK2V617F counter-screen. AID 1520. inhibition, % at 5.6 µM. shares compounds with Ba/F3 V617F tox. CellTiter-Glo luminescence; cells kept alive by added IL-3. 580 compounds, 31% hits;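 active means cell growth inhibition above the hit limit set in the earlier mutant JAK2 cell screen, cut at about 27% in these data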;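 further: plate controls were DMSO-treated cells for no effect and JAK Inhibitor I control wells for full effect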
# JAK2V617F confrm: confirmation: loss of viability in JAK2V617F-dependent Ba/F3 cells; 580 compounds, 66% hits; Ba/F3 EpoR-JAK2V617F viability, CellTiter-Glo luminescence; inhibition, % at 5.6 µM; shares compounds with Ba/F3 V617F tox;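 active means mean inhibition above the hit cutoff derived in the earlier primary screen, cut at about 25% in these data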;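 further: 0% = DMSO-treated cells and 100% = JAK inhibitor I control wells; higher means lower luminescence from reduced cell ATP and viability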
# Starred values were filed as active, the others as inactive; . = no result shown.
SMILES,Ba/F3 V617F tox,KLF5 inh,BaF3 parental,IEC-6 tox,APP 5UTR inh,BaF3 tox 2,JAK2V617F confrm
Cc1ccc(-n2c(CCC(=O)O)ccc2-c2cccs2)cc1C,0.1,4.6,55.0*,-2.2,-18.4,.,.
O=[N+]([O-])c1ccccc1N/N=C/c1c[nH]c2ccccc12,-0.2,-29.6,3.7,15.8,-173.3,.,.
COc1cccc(-n2nnnc2S(C)(=O)=O)c1,51.7*,21.6,2.3,39.0*,4.0,32.1*,95.3*
CN(c1ccccc1)S(=O)(=O)c1cccc(C(=O)NCCc2ccc(O)c(O)c2)c1,32.5*,-9.2,6.9,11.7,-4.2,3.6,66.8*
O=C(NCCCN1CCN(c2cccc(Cl)c2)CC1)c1cccc(N2CCCC2=O)c1,-1.6,-14.9,3.3,-3.7,-3.9,.,.
COCCCN=C1NN=C(c2cc(C)n(-c3ccccc3F)c2C)CS1,-0.4,-63.5,3.9,-1.0,-186.8,.,.
O=C(Nc1cccc2c1[nH]c1ccccc12)C(F)(F)F,53.1*,10.1,17.0,-1.8,4.3,3.9,52.2*
CC(C)N1C(=O)S/C(=C/c2ccc3c(c2)n(C)c(=O)n3C)C1=O,3.5,-38.1,3.3,2.4,8.2,.,.
OCC1CCCC(n2cnc3c(=S)nc[nH]c32)O1 (stereo not given),24.5*,-4.8,21.7,11.3,.,-0.3,1.2
Cc1ccc(C)c(N2CCN(S(=O)(=O)c3csc(C(N)=O)c3)CC2)c1,.,-3.7,.,5.6,.,.,.
CC1CN(Cc2cc(=O)[nH]c(C3CC3)n2)CC(C)O1 (stereo not given),39.9*,-36.2,4.0,9.2,1.1,-5.6,-5.3
CCc1n(CC(O)COCc2ccccc2)c2ccccc2[n+]1C (stereo not given),37.8*,19.2,48.8*,-2.9,-7.3,.,.
CCOC(=O)N1CCN(Cc2nnc(-c3cccc(Br)c3)o2)CC1,.,-33.3,.,-0.7,.,.,.
CCOc1ccc(N(C)S(=O)(=O)c2cc(-c3cc(C)no3)ccc2OC)cc1,.,2.4,.,2.7,.,.,.
COc1ccccc1NC(=O)c1ccc2c(O)c(S(=O)(=O)c3ccccc3)c(=O)[nH]c2c1,.,-29.9,.,3.9,.,.,.
O=C(NCCCCCCNC(=O)OCCO)OCCO,83.8*,9.2,5.4,5.2,-10.4,-5.1,7.1
CCOc1[nH]n(-c2ccccc2)c(=O)c1C=NCc1ccncc1,7.5,-24.5,8.1,7.1,48.9*,.,.
c1ccc(CN2CCC(Nc3ncnc4sccc34)CC2)cc1,-0.2,-9.9,5.4,3.9,-0.1,.,.
CCC(C)[C@@H](NC(=O)OC(C)(C)C)c1nnc(S(=O)(=O)Cc2cccc(C)c2)o1 (stereo not given in full),25.9*,-1.6,13.7,6.7,20.8,11.5,65.8*
C=CCOc1nc2c(c(=O)n(C)c(=O)n2C)n1Cc1ccc(Cl)cc1,23.9*,-3.5,13.7,2.1,-20.6,61.5*,53.0*
O=S(=O)(c1cccs1)N1CCN(Cc2nc3ccccc3s2)CC1,1.6,-0.9,5.1,5.4,-5.4,.,.
CS(=O)(=O)Nc1cccc(S(=O)(=O)N2CCN(C(=O)c3ccccc3)CC2)c1,4.4,-15.9,-4.6,7.9,.,.,.
O=C(NCCCN1CCOCC1)c1ccccc1,-3.2,-9.9,39.5*,-2.5,-14.2,.,.
CC1CCCN(CCCNC(=O)c2cc3c(Cl)nc4ccccc4c3s2)C1 (stereo not given),63.1*,14.6,17.8,12.7,10.2,1.8,84.6*
CCCCCCN(C(=O)CCl)c1ccccc1,49.3*,-52.6,-0.1,-6.4,.,0.8,62.7*
SMILES,Ba/F3 V617F tox,KLF5 inh,BaF3 parental,IEC-6 tox,APP 5UTR inh,BaF3 tox 2,JAK2V617F confrm
Clc1ccc(CSc2ncnc3nc[nH]c23)cc1,4.9,-6.9,6.8,-3.3,-6.8,.,.
CN(C)CCCN(C(=O)CCOc1ccccc1)c1nc2c(F)cccc2s1,25.2*,-1.9,3.1,-0.8,33.5,3.6,29.8*
CCCc1cc(N2CCCC(C(=O)Nc3cc(Cl)ccc3OC)C2)n2ncnc2n1 (stereo not given),1.2,-41.3,7.0,4.3,7.5,.,.
O=C(COc1ncnc2ccccc12)NCC1CCCO1 (stereo not given),3.9,-29.7,12.4,-0.7,10.5,.,.
O=C(O)Cc1c(C(=O)O)[nH]c2ccc(C(=O)O)cc12,-5.0,-27.1,-4.6,-11.6,.,.,.
CCOC(=O)Cc1csc(NC(=O)NC2(C(F)(F)F)Oc3ccc(Cl)cc3O2)n1 (stereo not given),29.8*,-44.2,18.2,1.1,31.1,1.7,44.4*
CC(C)n1nnc(-c2ccc(OCc3ccccc3F)cc2)n1,.,-124.6,.,-3.9,.,.,.
COc1cccc(/C=N/NC(=O)c2c(C)nc3ccc(Br)cn23)c1O,24.4*,49.4,6.7,6.2,61.1*,62.1*,65.6*
CCOc1ccc(CCNC(=O)Cn2ccc3ccccc3c2=O)cc1OCC,100.7*,-3.0,0.7,4.0,-10.4,-1.5,4.8
CCCCN(CC)Cc1ccc(CNC(=O)Nc2ccc(Cl)cc2)o1,47.0*,-7.6,-0.7,17.7,-6.8,14.4,41.6*
O=C1CCc2ccc(NC(=O)C3CC3)cc2N1,1.1,-0.2,5.1,4.9,5.9,.,.
O=C1N=C(N2CCOCC2)S/C1=C\c1ccc(OS(=O)(=O)c2ccccc2)cc1,44.4*,-17.4,11.5,1.8,-12.6,-5.1,-3.0
Nc1c(C(=O)OCC2CCCO2)c2nc3ccccc3nc2n1-c1ccc2c(c1)OCCO2 (stereo not given),95.8*,-4.4,2.4,-7.7,-6.8,-5.2,-9.7
CSc1nnc(NC(=O)c2nc(S(=O)(=O)Cc3ccccc3F)ncc2Cl)s1,.,-6.7,.,2.7,.,.,.
O=C(O)C(Cc1ccc(O)cc1)N1C(=O)c2ccccc2C1=O (stereo not given),.,1.7,.,1.9,.,.,.
O=C(COc1ccc2c3c(c(=O)oc2c1)CCCC3)N1C[C@H]2C[C@@H](C1)c1cccc(=O)n1C2,.,8.5,.,3.2,.,.,.
COc1ccccc1NC(=O)CSc1nnc(C2CCCCC2)n1-c1ccccc1,30.2*,7.1,-1.7,-2.8,.,-2.0,22.0
O=C1OC(/C(=C\Nc2cc(Cl)ccc2O)[N+](=O)[O-])c2ccccc21 (stereo not given),45.9*,6.5,13.1,-2.6,-43.2,4.2,55.9*
O=C(CN1C(=O)S/C(=C\c2ccccc2)C1=O)NNC(=O)c1ccccc1O,-3.0,20.8,0.9,6.6,5.5,.,.
O=C(CCC1CCCN(C(=O)c2ccc3c(c2)OCO3)C1)N1CCN(c2ccccn2)CC1 (stereo not given),2.2,16.8,3.9,4.6,-2.7,.,.
COc1ccccc1OCC(O)CN1CCN(C(=O)c2ccccc2)CC1 (stereo not given),.,-11.9,.,-6.6,.,.,.
Nn1c(=O)[nH]c2ccccc2c1=O,-1.4,-32.5,38.2*,-0.1,2.4,.,.
CC1CCCN(S(=O)(=O)c2ccc(NC(=O)CNC3CCCC3)cc2)C1 (stereo not given),.,-7.4,.,3.4,.,.,.
COc1ccccc1N1CCc2c(C)nc3c(OC)cccc3c21,44.6*,-20.2,10.8,11.2,.,8.1,49.9*
